Rows were chosen to be rich in hits. Some 18% of all compounds tested hit in one or more screens of this group.
PLK1 PBD block: qHTS for Inhibitors of PLK1-PDB (polo-like kinase 1 - polo-box domain): Primary Screen; Serine/threonine-protein kinase PLK1 (Homo sapiens), P53350; Plk1 PBD binding of FITC phosphopeptide, fluorescence polarization; Potency, µM, usual class: inhibitors; 360,000 tested, 2.8% active; AID 720504, 2013; note: series mostly up to about 57 µM; nearly all actives have a fitted effect of over 65% in size
DT40 TDP1 no CPT: qHTS for Inhibitors of human tyrosyl-DNA phosphodiesterase 1 (TDP1): qHTS in cells in absence of CPT | DT40 Tdp1-/- hTDP1 cells, no CPT, ATP luminescence, 48 h | Potency, µM (highest dose often 46.2 µM), usual class: inhibitors | 420,000 tested, 15% active | AID 686978, 2013; note: nearly all actives have a fitted effect of over 55% in size
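Chicken DT40 Tdp1-/- cells complemented with human TDP1, screened without camptothecin (DMSO vehicle only), 400 cells/well. Compounds pin-transferred, cells incubated at 37 °C for at least 48 hr. Growth read as ATP-dependent luminescence (CellTiter-Glo, 30 min at RT).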
VDR inhibitor: Inhibitors of the vitamin D receptor (VDR): qHTS; Vitamin D3 receptor (Homo sapiens), P11473; VDR-SRC2-3 peptide fluorescence polarization, 2 h; Potency, µM, hits mostly inhibitors; 400,000 tested, 0.93% active
Target sequence (P11473 whole entry, looked up): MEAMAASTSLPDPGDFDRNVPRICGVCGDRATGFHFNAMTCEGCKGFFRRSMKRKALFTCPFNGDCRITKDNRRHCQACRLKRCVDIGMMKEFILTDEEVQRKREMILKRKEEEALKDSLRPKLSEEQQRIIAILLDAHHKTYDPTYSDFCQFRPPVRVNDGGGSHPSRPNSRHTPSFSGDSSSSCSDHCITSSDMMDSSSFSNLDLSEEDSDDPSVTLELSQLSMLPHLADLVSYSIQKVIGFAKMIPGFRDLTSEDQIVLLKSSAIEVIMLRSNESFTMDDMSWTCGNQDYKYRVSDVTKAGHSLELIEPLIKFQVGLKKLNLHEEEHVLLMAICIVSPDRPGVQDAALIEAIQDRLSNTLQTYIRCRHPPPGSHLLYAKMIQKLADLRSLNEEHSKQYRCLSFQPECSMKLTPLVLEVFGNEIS
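Fluorescence polarization assay of small-molecule disruption of VDR binding to coregulator peptide SRC2-3. Compounds and controls pin-transferred, then read after 2 h incubation at ambient room temperature.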
TDP1 cell CPT: qHTS for Inhibitors of human tyrosyl-DNA phosphodiesterase 1 (TDP1): qHTS in cells in presence of CPT; 420,000 tested, 12% active; Potency, µM (highest dose often 46.2 µM), usual class: inhibitors; chicken DT40 Tdp1-/-;hTDP1 cells + 20 nM CPT, ATP luminescence, 48 h; note: nearly all actives have a fitted effect of over 55% in size
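Chicken DT40 Tdp1-/- cells complemented with human TDP1, 400 cells/well, exposed to compounds plus 20 nM camptothecin for at least 48 h at 37 C; viability read as ATP content by CellTiter-Glo luminescence.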
GCN5L2 inh: qHTS Assay for Inhibitors of GCN5L2; Histone acetyltransferase KAT2A (Homo sapiens), Q92830; GCN5L2 HAT assay, ThioGlo1 CoA-SH fluorescence; Potency, µM (series often up to 58.9 µM), usual class: inhibitors; 390,000 tested, 0.21% active; AID 504327, 2011
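Titration-based screen in which CoA formation is detected via maleimide probe ThioGlo1 (50uM) turning fluorescent on thiol reaction; substrates H3(1-25) 75uM and acetyl-CoA 70uM, GCN5L2 20nM, 20 min incubation at room temperature.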
TDP1 inh: qHTS Assay for Inhibitors of Tyrosyl-DNA Phosphodiesterase (TDP1); 350,000 tested, 0.28% active; Tyrosyl-DNA phosphodiesterase 1 (Homo sapiens), Q9NUW8; Potency, µM (highest dose often 130 µM), actives largely listed as inhibitors; recombinant TDP1, AlphaScreen DNA substrate cleavage; note: nearly all actives have a fitted effect of over 40% in size
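Signal: AlphaScreen proximity between streptavidin donor and anti-FITC acceptor beads on intact substrate. Reaction: Tdp1 1 nM, substrate 15 nM final, 5 min RT after 15 min compound preincubation.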
Hits are given with their value; – = inactive; ? = inconclusive; · = no result given; ! = a repeat was not active; [ ] = remark or other dose. Calls come from the whole dose curve; as a rule, active = well fitted curve in the direction sought with a large enough effect; inconclusive = small, poorly fitted or top-dose-only effect, or another doubt; inactive = no such curve, though single readings can be large; an effect the other way counts as inactive or inconclusive.

SMILES	PLK1 PBD block	DT40 TDP1 no CPT	VDR inhibitor	TDP1 cell CPT	GCN5L2 inh	TDP1 inh
COc1ccc(OC)c(NC(=O)CSc2ccnc(=O)[nH]2)c1	·	–	–	–	–	–
Cc1ccc([C@H]2Nc3ccc(S(=O)(=O)Nc4cccc(Cl)c4C)cc3[C@H]3C=CC[C@H]32)cc1	·	?	–	?	–	–
COc1cc(C(=O)N2CC(=O)Nc3ccccc32)cc(OC)c1OC	–	8.2µM	·	8.2µM	·	·
Cc1nn(C)c(Oc2ccccc2)c1CCNC(=O)C(C)(C)C	–	–	–	–	–	–
Cc1ccc(C)c(S(=O)(=O)N2CCCC2CNC(=O)C(=O)NCc2ccco2)c1 (configuration not stated)	–	?	–	?	–	–
O=C(CN1C(=O)CCSc2ccccc21)Nc1ccc(C(F)(F)F)cc1	·	·	–	·	–	–
COc1cc2cc(CN(CCc3cccc(C)c3)C(=S)NCCCN3CCOCC3)c(=O)[nH]c2cc1OC	–	?	–	?	–	–
CCOc1ccccc1Oc1ncnc2c1oc1ccccc12	·	21µM	–	13µM	–	–
O=C(Nc1ccccc1)Nc1cc(OCC(F)(F)F)cc(OCC(F)(F)F)c1	–	2.91µM	–	4.11µM	–	–
CC(=O)CSc1ncnc2sc3c(c12)CCCC3	–	?	–	–	–	–
Cc1c(C)n(C(=O)CN2CCN(c3ccccn3)CC2)c2ccccc12	–	12µM	–	?	–	–
Cc1ccc2nc(Nc3ccc(C)c(C)c3)c3nncn3c2c1	–	21µM	–	?	–	·
Cc1nc2ccc([N+](=O)[O-])cc2nc1C	–	–	–	–	–	–
CC(NC(=O)C1CCC(C(C)(C)C)CC1)C(c1ccccc1)N1CCOCC1 (configuration not stated)	–	23.1µM	?	?	–	–
CCOC(=O)Nc1ccc2c(c1)N(C(=O)CN)c1ccccc1CC2	–	?	–	?	–	·
COc1ccc(OC2(C)CCN(Cc3ccc(-c4ccccc4)o3)C2)cc1 (configuration not stated)	–	?	·	21µM	·	·
CCC(C(=O)Nc1ccccc1N1CCCC1)c1ccccc1 (configuration not stated)	–	16µM	–	?	–	–
O=C(COCC(=O)NCc1ccccc1)NCc1ccccc1	–	–	–	–	–	–
Cc1ccsc1C(=O)N1CCCC(C(=O)c2cc(F)ccc2F)C1 (configuration not stated)	–	23µM	–	?	–	·
CCc1cccc(CC)c1NC(=O)COC(=O)CC1c2ccccc2CCN1S(=O)(=O)c1ccc(F)cc1 (configuration not stated)	–	23µM	–	?	–	–
CCn1c(SCC(N)=O)nnc1-c1cc2c(C)nn(-c3ccccc3)c2s1	–	29.1µM	–	?	–	–
CC(=O)Nc1ccc(C)cc1-c1nc2ccccc2n(CC(=O)c2ccc(C)c(C)c2)c1=O	·	?	–	?	–	–
Cc1noc(C)c1CSc1nnc2n(-c3ccccc3)c(=O)c3ccccc3n12	–	–	–	?	·	·
C#CCN1C(=O)S/C(=C\c2ccc(-c3ccc(C(=O)O)cc3C)o2)C1=O	?	–	–	–	–	·
COc1ccccc1CNC(=O)CSc1nc(=O)[nH]c2c1CCCC2	·	–	–	–	–	–
SMILES	PLK1 PBD block	DT40 TDP1 no CPT	VDR inhibitor	TDP1 cell CPT	GCN5L2 inh	TDP1 inh
Cc1cc(NS(=O)(=O)c2ccc(NC(=O)C(C)Oc3cc(C)c(Cl)c(C)c3)cc2)no1 (configuration not stated)	–	–	–	–	–	–
O=S(=O)(c1ccc(F)cc1)N(Cc1nc(-c2ccc(Cl)cc2)no1)C1CCCCC1	·	25.9µM	–	?	–	–
COc1ncnc2c1oc1ccccc12	–	–	–	–	–	–
COCCN1C(=O)N(c2cccc(OC)c2)C(=O)C1CC(=O)Nc1ccccc1 (configuration not stated)	·	–	–	–	–	–
CC(C)CCNC(=O)C1(C)CCN1Cc1ccc2ccccc2c1 (configuration not stated)	–	23.1µM	·	?	·	·
O=C(Nc1ccccc1C(=O)N1CCN(Cc2ccccc2)CC1)c1ccccc1	–	–	–	–	–	–
COc1ccc(OC)c(NC(=O)c2ccc3c(SCC(=O)O)c4c(nc3c2)CCCC4)c1	·	?	–	–	–	–
CCOC(=O)c1c(S(=O)(=O)N2CCCC(C(=O)Nc3cccc(Cl)c3)C2)c(C)n(C)c1C (configuration not stated)	·	?	–	9.2µM	–	–
COc1ccc2cc(C(=O)/C=C/c3cc(OC)c(O)c(OC)c3)ccc2c1	–	9.2µM	–	10µM	–	·
O=C(CSc1nccc(=O)[nH]1)c1ccco1	–	–	–	–	–	·
COc1ccc(S(=O)(=O)Nc2ccc3c(c2)OCO3)cc1	–	?	–	–	–	–
CC(C)(C)OC(=O)C[C@@H]1C/C=C\C[C@@H](CC(=O)N[C@H](CO)Cc2ccccc2)C(=O)NC[C@H](c2ccccc2)OC1=O	–	?	–	?	–	–
O=C(Nc1ccc(-n2nncc2-c2ccccc2)cc1)c1cccc(F)c1	·	?	–	?	–	–
CC1(C(=O)NCCc2ccccc2)Cc2c(-c3ccc(C(N)=O)cc3)ccnc2O1 (configuration not stated)	–	?	·	16.4µM	·	·
O=C1C=C(c2ccc(CO)cc2)C[C@@H](c2ccc(F)cc2)C1	–	23µM	·	–	·	·
COc1ccc(N=C(c2ccccc2)c2c(C)[nH]n(-c3ccccc3)c2=O)c(OC)c1	–	18.4µM	–	?	–	–
Cc1cc2ccccc2n1CCNC(=O)c1cccc(Br)c1	·	11.6µM	?	20.6µM	–	–[12.3 µM]
Oc1ccc(Cl)c2cccnc12	–	1.84µM	?	1.84µM	?	–
